Holding throughout (test): DAPPL (digital affinity profiling via proximity ligation, sequencing); 10 mM Tris-HCl pH 7.5, 50 mM NaCl, 1 mM DTT, 4% glycerol, room temperature, 30 min; GST-TFs on glutathione beads, 16-mer random dsDNA library, 0.1% formaldehyde crosslink after washing; high values mean tight binding
The target in one assay is T1, FEV (Homo sapiens, UniProt Q99581 1-238).
T1 sequence: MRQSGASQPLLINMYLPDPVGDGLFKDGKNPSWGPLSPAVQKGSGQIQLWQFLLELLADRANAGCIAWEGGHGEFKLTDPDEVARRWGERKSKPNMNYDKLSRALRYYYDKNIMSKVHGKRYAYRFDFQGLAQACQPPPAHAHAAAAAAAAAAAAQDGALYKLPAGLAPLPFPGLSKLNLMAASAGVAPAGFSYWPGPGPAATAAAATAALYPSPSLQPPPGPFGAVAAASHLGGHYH
The note with it: protein: recombinant; tags: N-terminal GST; dsDNA, one strand shown. The essentials: (§1)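 Binding signal is given per hexamer as its read frequency for a factor divided by its frequency in the tag-only sample. GST-fused human transcription factors were expressed in yeast, captured on glutathione beads, barcoded with DNA and pooled with that sample, then incubated with 200 nmole of a 16-mer random double-stranded DNA library in Tris/NaCl/DTT/glycerol buffer for 30 min at room temperature. The pools were then washed, crosslinked, proximity-ligated, amplified by PCR and sequenced on an Illumina NextSeq500.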

The target of another assay is ETV5 (Homo sapiens, UniProt P41161 1-510). The note with it: protein: recombinant; tags: N-terminal GST; dsDNA, one strand shown. The essentials: as §1
ETV5, sequence (P41161 whole entry): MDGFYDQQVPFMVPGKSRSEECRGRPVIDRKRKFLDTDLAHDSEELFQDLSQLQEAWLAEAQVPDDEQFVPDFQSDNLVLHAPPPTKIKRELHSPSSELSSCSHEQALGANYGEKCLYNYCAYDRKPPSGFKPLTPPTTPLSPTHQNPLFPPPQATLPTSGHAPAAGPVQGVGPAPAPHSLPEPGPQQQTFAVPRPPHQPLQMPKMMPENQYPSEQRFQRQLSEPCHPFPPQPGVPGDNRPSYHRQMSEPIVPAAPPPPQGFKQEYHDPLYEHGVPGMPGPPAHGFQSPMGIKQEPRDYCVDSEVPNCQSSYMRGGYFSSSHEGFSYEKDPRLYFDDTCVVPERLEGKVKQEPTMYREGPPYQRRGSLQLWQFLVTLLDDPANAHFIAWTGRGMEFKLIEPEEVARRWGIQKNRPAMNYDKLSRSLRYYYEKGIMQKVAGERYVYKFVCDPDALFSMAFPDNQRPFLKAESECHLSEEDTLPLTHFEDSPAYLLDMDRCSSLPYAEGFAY
The target in a further assay is HSF1 (Homo sapiens, UniProt Q00613 1-529). Conditions: protein: recombinant; tags: N-terminal GST; chain copies: 3; dsDNA, one strand shown. The essentials: as §1
HSF1, sequence (Q00613 whole entry): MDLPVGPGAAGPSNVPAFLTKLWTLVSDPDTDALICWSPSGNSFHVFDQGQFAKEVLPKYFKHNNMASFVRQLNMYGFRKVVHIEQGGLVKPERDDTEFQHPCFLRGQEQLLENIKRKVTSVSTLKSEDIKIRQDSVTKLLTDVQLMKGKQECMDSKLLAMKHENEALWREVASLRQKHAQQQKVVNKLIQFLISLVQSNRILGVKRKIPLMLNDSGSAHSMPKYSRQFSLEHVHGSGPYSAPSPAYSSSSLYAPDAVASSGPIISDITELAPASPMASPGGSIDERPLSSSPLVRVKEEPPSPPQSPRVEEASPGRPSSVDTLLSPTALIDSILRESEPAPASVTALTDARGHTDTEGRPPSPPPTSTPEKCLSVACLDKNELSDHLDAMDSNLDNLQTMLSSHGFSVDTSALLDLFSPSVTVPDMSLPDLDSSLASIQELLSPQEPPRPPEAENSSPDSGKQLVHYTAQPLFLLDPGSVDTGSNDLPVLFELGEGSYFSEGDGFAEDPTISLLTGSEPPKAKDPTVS
The target of a further assay is T2, SPIC (Homo sapiens, UniProt Q8N5J4 1-248).
T2 sequence: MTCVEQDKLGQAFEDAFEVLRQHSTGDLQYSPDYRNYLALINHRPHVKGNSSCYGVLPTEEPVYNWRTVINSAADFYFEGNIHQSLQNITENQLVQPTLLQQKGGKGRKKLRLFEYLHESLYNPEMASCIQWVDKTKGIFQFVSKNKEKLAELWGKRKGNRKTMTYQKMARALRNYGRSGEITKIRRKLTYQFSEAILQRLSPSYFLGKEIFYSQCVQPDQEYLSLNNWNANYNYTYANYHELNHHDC
Conditions: protein: recombinant; tags: N-terminal GST; dsDNA, one strand shown. The essentials:
as §1

The target in the next assay is ELF4 (Homo sapiens, UniProt Q99607 1-663). Conditions: protein: recombinant; tags: N-terminal GST; dsDNA, one strand shown. The method in brief: as §1
ELF4, sequence (Q99607 whole entry): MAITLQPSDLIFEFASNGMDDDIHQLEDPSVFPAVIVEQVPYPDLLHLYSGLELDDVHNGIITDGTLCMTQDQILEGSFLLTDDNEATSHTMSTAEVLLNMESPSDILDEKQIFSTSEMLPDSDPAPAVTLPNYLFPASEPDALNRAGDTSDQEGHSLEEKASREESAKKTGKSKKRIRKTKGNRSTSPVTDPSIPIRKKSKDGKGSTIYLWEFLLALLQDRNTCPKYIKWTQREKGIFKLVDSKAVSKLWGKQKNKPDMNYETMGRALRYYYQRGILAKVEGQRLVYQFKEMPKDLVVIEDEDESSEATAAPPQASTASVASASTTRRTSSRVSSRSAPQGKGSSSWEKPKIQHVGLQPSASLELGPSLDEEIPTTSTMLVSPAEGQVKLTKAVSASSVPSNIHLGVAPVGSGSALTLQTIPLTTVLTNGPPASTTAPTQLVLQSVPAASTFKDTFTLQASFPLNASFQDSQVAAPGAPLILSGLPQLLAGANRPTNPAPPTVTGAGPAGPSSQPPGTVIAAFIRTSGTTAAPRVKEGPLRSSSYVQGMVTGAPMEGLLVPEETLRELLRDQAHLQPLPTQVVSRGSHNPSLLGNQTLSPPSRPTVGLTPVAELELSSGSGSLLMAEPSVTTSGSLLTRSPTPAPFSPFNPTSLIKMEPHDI
A further assay deals with T3, ELK4 (Homo sapiens, UniProt P28324-2 1-405).
T3 sequence: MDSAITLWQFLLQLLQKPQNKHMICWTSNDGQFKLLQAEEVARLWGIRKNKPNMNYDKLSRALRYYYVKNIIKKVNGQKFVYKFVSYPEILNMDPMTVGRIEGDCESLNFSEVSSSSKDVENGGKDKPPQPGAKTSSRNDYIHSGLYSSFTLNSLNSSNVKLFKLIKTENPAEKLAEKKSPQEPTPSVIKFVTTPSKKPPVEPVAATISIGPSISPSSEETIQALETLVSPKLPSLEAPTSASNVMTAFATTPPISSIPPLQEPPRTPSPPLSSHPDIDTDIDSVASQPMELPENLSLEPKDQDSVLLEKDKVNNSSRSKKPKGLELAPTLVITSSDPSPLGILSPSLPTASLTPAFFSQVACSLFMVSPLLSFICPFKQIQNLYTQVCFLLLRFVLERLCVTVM
The note with it: protein: recombinant; tags: N-terminal GST; dsDNA, one strand shown. The method in brief:
as §1

Another assay concerns the target T4, ETV2 (Homo sapiens, UniProt O00321 1-342).
T4 sequence: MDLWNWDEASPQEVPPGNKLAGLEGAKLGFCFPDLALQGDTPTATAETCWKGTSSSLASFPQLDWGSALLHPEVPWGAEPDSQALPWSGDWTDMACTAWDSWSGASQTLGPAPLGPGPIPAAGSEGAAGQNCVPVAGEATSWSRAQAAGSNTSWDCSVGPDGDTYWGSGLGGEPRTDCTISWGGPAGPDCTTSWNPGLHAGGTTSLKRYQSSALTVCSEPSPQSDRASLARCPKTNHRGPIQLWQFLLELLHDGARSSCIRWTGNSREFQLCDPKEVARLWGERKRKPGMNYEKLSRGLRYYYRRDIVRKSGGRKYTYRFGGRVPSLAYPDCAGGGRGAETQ
The note with it: protein: recombinant; tags: N-terminal GST; dsDNA, one strand shown. The method in brief:
as §1

The target in a further assay is T5, ELF3 (Homo sapiens, UniProt P78545 1-371).
T5 sequence: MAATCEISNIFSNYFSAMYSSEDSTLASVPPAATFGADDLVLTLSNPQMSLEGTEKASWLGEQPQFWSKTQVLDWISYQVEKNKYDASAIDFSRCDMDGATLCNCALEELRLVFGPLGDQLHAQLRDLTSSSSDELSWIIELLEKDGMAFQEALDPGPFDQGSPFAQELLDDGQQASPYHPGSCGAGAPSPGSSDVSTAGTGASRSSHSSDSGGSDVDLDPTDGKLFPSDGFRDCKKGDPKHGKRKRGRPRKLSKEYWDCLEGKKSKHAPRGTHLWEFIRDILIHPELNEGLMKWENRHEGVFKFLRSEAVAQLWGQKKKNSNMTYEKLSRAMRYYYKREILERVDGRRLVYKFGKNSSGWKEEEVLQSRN
Conditions: protein: recombinant; tags: N-terminal GST; dsDNA, one strand shown. The method in brief: as §1

The target in another assay is CRX (Homo sapiens, UniProt O43186 1-299). Conditions: protein: recombinant; tags: N-terminal GST; dsDNA, one strand shown. The essentials: as §1
CRX, sequence (O43186 whole entry): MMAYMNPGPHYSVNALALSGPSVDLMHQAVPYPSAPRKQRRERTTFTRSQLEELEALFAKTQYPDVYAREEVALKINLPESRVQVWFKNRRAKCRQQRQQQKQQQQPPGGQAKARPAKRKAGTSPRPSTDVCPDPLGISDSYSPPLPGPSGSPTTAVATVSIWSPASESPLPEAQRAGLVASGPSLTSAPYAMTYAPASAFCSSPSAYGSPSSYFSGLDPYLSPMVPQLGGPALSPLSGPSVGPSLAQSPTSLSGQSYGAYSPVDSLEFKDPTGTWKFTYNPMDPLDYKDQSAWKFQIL
The next assay concerns the target ETV1 (Homo sapiens, UniProt P50549 1-477). Conditions: protein: recombinant; tags: N-terminal GST; dsDNA, one strand shown. The essentials:
as §1

The next assay has as its target T6, ERF (Homo sapiens, UniProt P50548 1-548).
T6 sequence: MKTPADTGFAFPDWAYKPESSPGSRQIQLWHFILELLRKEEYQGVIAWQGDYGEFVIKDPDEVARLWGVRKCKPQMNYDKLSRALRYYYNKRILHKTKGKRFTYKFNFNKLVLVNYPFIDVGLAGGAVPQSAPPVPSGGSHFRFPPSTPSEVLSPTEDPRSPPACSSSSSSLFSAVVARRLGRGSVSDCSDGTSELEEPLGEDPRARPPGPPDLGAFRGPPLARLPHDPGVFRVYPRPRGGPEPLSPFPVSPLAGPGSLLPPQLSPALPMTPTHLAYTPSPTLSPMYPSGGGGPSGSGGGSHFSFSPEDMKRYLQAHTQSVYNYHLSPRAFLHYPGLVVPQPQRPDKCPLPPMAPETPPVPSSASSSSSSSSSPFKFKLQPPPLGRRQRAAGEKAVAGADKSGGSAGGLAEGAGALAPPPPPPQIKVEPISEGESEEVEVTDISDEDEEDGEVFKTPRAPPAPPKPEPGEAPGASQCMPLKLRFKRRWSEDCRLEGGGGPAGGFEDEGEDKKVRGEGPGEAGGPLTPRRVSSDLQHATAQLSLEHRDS
The note with it: protein: recombinant; tags: N-terminal GST; dsDNA, one strand shown. The method in brief: as §1

The target of a further assay is T7, ETV3L (Homo sapiens, UniProt Q6ZN32 1-361).
T7 sequence: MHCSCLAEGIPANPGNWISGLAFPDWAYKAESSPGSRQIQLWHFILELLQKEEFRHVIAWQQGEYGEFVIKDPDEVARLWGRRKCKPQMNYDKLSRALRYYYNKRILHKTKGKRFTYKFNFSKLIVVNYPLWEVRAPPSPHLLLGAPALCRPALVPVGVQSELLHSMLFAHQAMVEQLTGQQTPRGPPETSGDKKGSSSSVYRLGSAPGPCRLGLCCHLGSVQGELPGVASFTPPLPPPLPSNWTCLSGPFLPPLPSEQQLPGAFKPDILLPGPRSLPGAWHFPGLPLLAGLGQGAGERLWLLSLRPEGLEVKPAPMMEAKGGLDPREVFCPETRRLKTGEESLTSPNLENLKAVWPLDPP
The note with it: protein: recombinant; tags: N-terminal GST; dsDNA, one strand shown. The essentials:
as §1

The target of a further assay is T8, ETS2 (Homo sapiens, UniProt P15036 1-469).
T8 sequence: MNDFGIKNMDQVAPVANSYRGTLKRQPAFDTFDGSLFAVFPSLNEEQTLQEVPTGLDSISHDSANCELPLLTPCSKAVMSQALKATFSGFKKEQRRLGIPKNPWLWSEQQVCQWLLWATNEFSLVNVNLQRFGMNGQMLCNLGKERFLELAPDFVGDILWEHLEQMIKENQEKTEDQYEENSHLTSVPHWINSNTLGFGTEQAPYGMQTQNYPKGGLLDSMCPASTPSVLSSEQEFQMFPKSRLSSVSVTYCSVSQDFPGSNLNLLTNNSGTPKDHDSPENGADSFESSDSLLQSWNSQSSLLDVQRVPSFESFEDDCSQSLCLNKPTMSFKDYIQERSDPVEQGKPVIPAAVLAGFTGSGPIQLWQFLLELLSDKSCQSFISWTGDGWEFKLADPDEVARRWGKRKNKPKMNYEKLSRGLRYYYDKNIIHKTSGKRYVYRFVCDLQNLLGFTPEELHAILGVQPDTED
Conditions: protein: recombinant; tags: N-terminal GST; dsDNA, one strand shown. The method in brief:
as §1

A further assay addresses T9, SPDEF (Homo sapiens, UniProt O95238 1-335).
T9 sequence: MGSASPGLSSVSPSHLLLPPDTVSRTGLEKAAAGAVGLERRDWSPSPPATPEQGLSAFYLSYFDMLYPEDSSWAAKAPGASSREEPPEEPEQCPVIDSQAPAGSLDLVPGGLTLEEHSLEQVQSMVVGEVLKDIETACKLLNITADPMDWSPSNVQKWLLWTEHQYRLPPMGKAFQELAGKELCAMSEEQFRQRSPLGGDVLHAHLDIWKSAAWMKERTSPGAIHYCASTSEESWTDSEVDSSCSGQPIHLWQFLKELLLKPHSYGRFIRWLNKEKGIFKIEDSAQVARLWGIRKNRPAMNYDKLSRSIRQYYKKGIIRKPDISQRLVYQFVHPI
Conditions: protein: recombinant; tags: N-terminal GST; dsDNA, one strand shown. The essentials: as §1

Another assay has as its target T10, ETV7 (Homo sapiens, UniProt Q9Y603 1-341).
T10 sequence: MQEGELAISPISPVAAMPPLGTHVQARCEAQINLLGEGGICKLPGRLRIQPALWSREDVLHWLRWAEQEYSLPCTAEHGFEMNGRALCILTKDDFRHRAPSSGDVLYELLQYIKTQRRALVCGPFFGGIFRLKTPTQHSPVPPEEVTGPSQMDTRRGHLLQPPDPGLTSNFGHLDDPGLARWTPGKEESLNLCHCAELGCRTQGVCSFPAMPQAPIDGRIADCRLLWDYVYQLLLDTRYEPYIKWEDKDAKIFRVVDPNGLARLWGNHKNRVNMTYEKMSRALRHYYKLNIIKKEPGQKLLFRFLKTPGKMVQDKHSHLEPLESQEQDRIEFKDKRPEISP
The note with it: protein: recombinant; tags: N-terminal GST; dsDNA, one strand shown. The essentials: as §1

Another assay deals with T11, ELF5 (Homo sapiens, UniProt Q9UKW6-2 1-255).
T11 sequence: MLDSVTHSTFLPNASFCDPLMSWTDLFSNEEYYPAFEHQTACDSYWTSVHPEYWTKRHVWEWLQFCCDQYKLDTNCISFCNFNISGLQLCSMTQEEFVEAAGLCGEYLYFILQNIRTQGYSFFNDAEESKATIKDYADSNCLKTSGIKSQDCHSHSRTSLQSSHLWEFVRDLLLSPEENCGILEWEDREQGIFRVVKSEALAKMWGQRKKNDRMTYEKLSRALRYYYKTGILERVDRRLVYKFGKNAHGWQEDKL
The note with it: protein: recombinant; tags: N-terminal GST; dsDNA, one strand shown. The essentials:
as §1

In the next assay the target is T12, ETV3 (Homo sapiens, UniProt P41162-2 1-143).
T12 sequence: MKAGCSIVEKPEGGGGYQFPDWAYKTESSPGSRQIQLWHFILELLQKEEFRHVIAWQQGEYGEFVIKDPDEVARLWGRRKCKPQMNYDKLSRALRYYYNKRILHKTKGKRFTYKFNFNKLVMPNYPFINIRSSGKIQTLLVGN
Conditions: protein: recombinant; tags: N-terminal GST; dsDNA, one strand shown. The method in brief:
as §1

A further assay addresses ETV6 (Homo sapiens, UniProt P41212 1-452). The note with it: protein: recombinant; tags: N-terminal GST; dsDNA, one strand shown. The essentials:
as §1

ETV6, sequence (P41212 whole entry): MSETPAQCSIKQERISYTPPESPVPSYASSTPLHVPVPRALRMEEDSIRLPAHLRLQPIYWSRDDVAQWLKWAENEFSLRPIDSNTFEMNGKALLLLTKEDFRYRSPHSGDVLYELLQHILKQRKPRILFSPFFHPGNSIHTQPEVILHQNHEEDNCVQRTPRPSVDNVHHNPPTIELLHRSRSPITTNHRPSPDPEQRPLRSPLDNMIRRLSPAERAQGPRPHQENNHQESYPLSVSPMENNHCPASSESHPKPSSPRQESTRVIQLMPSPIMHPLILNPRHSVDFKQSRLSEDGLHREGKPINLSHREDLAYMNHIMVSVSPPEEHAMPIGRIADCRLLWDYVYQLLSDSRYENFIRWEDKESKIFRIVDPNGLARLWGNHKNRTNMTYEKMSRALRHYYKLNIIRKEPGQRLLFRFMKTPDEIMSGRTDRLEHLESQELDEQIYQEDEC
ETV1, sequence (P50549 whole entry): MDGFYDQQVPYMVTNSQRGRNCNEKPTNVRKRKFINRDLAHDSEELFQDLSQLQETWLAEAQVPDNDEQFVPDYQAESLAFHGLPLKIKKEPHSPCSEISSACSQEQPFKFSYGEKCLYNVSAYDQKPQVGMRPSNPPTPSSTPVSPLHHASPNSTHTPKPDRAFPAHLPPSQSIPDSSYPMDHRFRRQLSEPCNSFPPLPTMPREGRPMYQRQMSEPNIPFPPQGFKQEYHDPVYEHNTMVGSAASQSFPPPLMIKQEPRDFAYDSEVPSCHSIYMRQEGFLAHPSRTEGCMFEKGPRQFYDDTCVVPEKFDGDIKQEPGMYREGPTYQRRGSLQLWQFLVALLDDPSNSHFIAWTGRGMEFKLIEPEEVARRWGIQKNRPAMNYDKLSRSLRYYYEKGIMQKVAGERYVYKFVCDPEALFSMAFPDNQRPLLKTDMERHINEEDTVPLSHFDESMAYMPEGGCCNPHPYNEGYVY

In the case of ACTCAA, the binding signal in the assay with FEV was 1.23 fold enrichment (6-mer frequency, TF over GST control); with ETV5 it was 1.16 fold enrichment (6-mer frequency, TF over GST control); in the assay with HSF1, 1.07 fold enrichment (6-mer frequency, TF over GST control); with SPIC, 1.17 fold enrichment (6-mer frequency, TF over GST control); with ELF4, 1.16 fold enrichment (6-mer frequency, TF over GST control); in the assay with ELK4 it was 1.18 fold enrichment (6-mer frequency, TF over GST control). Moreover, the binding signal with ETV2 was 1.15 fold enrichment (6-mer frequency, TF over GST control); with ELF3 it was 1.12 fold enrichment (6-mer frequency, TF over GST control); with CRX it was 1.12 fold enrichment (6-mer frequency, TF over GST control); with ETV1 it was 1.15 fold enrichment (6-mer frequency, TF over GST control); in the assay with ERF, 1.16 fold enrichment (6-mer frequency, TF over GST control); in the assay with ETV3L, 1.21 fold enrichment (6-mer frequency, TF over GST control). The binding signal with ETS2 is 1.23 fold enrichment (6-mer frequency, TF over GST control); in the assay with SPDEF, 1.16 fold enrichment (6-mer frequency, TF over GST control); with ETV7, 1.05 fold enrichment (6-mer frequency, TF over GST control); with ELF5, 1.15 fold enrichment (6-mer frequency, TF over GST control); in the assay with ETV3, 1.13 fold enrichment (6-mer frequency, TF over GST control); with ETV6, 1.26 fold enrichment (6-mer frequency, TF over GST control).

For the origin of these results see article PMC7862700, “An all-to-all approach to the identification of sequence-specific readers for epigenetic DNA modifications on cytosine”.
